Experimental data reported in the supplement of paper PMC13380429.

Test system: Vero E6 infected with SARS-CoV-2
Test: inhibition of SARS-CoV-2 cytopathic effect; higher = more antiviral protection, active = above 15
Details: 48 h

Measured: inhibition of SARS-CoV-2 cytopathic effect

O=C(O)c1ccc2c(c1)nc(Nc1cccc(Cl)c1)c1ccncc12
inactive: 1 nM -2.63% | 8.33 nM 0.18% | 100 nM -2.24% | 833.33 nM 0.52% | 10000 nM -1.33%

COc1ccc2c(c1)C(C(=O)N(Cc1ccc(N(C)C)cc1)c1ccc(C(C)C)cc1)CCC2 (stereo not given)
inactive: 1 nM -2.02% | 8.33 nM 0.34% | 100 nM 3.26% | 833.33 nM 1.87% | 10000 nM -3.29%

C#C[C@]1(O)C=C[C@H]2[C@@H]3CCC4=CC(=O)CC[C@@H]4[C@H]3CC[C@@]21CC [gestodene]
inactive: 1 nM 0.01% | 8.33 nM 1.99% | 100 nM -0.48% | 833.33 nM -1.22% | 10000 nM 1.3%

COc1ccc(C(=O)C2CCN(CC(=O)N(Cc3nc4c(c(=O)[nH]3)COCC4)CC3CC3)CC2)cc1
inactive: 1 nM 1.44% | 8.33 nM -0.07% | 100 nM -1.36% | 833.33 nM 1.12% | 10000 nM -1.65%

c1cc(OCCN2CCCCC2)cc(-c2n[nH]c3ccc(-c4nnc[nH]4)cc23)c1
inactive: 1 nM -0.48% | 8.33 nM -0.97% | 100 nM -0.96% | 833.33 nM 3.62% | 10000 nM 3.74%

CC(=O)O[C@]1(C(C)=O)CC[C@H]2[C@@H]3C[C@H](C)C4=CC(=O)CC[C@]4(C)[C@H]3CC[C@@]21C [medroxyprogesterone-acetate]
inactive: 1 nM 1.02% | 8.33 nM 0.71% | 100 nM -1.14% | 833.33 nM 2.58% | 10000 nM 6.49%

CN(C)CC/C=C1/c2ccccc2COc2ccccc21 [doxepin]
inactive: 1 nM -0.79% | 8.33 nM 1.36% | 100 nM 1.85% | 833.33 nM -1.94% | 10000 nM -2.1%

N=C(N)NCCC[C@@H](NC(=O)[C@@H]1CCCN1C(=O)[C@@H]1CSSCCC(=O)N[C@@H](Cc2ccc(O)cc2)C(=O)N[C@@H](Cc2ccccc2)C(=O)N[C@@H](CCC(N)=O)C(=O)N[C@@H](CC(N)=O)C(=O)N1)C(=O)NCC(N)=O [desmopressin-acetate]
inactive: 1 nM -0.33% | 8.33 nM -2.9% | 100 nM 0.69% | 833.33 nM 0.25% | 10000 nM 0.02%
